The list is not random: actives were taken first. Their share in the collection is about 6.3%.
tim10-1 inh – tim10-1 yeast growth inhibition; actives 2.2% (n = 330,000); AID 463190; S. cerevisiae tim10-1 ts strain growth, BacTiter-Glo, 24 h; inhibition, % at 20 µM;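 active = inhibition of at least 40%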;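 note: mutant grown at 25 °C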
TIM10 inh – TIM10 yeast growth inhibition; inhibition, % at 10 µM; actives 1.4% (n = 330,000); AID 463195; S. cerevisiae TIM10 strain growth, BacTiter-Glo luminescence, 24 h;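 active = inhibition of 40% or more at the single tested concentration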;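 note: wild-type TIM10 isogenic control strain grown at permissive 25 °C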
tim23-1 inh – growth inhibitors of tim23-1 mutant yeast; S. cerevisiae tim23-1 growth, BacTiter-Glo luminescence, 24 h; inhibition, % at 20 µM; actives 1.3% (n = 330,000); AID 463212;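 active = growth inhibition of the mutant yeast at or above 50%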;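 note: temperature-sensitive mutant grown at 25 °C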
Mdm2 MdmX PPI – human Mdm2/MdmX binding inhibition. O15151+Q00987. SaOS-2 split-luciferase Mdm2/MdmX complementation, luminescence. inhibition, % at 8 µM. actives 3% (n = 330,000);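 active = inhibition of at least 50% at 8 µM in the primary screen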
Target sequence (O15151 whole entry, looked up): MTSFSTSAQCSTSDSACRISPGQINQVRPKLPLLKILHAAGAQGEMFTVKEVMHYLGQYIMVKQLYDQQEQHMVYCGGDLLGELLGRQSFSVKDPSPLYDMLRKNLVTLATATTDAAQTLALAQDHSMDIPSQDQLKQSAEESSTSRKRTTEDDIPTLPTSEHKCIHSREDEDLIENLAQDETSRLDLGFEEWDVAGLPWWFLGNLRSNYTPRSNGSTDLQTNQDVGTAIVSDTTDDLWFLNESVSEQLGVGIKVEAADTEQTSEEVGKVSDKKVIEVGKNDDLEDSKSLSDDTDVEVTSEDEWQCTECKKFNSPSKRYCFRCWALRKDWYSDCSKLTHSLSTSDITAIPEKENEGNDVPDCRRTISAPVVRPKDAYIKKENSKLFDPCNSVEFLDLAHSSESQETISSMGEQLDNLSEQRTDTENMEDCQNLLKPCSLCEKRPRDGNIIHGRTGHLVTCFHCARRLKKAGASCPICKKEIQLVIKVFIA
Target sequence (Q00987 whole entry, looked up): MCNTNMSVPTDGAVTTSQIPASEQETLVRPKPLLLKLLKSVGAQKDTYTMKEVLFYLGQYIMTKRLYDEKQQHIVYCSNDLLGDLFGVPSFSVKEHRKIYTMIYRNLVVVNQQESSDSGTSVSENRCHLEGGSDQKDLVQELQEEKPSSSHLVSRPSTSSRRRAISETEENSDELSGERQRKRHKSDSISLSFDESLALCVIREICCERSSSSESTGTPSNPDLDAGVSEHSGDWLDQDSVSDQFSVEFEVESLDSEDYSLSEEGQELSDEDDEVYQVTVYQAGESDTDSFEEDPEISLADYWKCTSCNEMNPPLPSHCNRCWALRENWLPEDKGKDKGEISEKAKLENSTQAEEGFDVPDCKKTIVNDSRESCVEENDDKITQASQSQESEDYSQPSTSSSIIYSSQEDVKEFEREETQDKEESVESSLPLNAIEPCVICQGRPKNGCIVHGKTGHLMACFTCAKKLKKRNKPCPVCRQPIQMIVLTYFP
MPTP inh – inhibitors of mitochondrial permeability transition pore. isolated mouse mitochondria, Ca2+ swelling absorbance, 30 min. inhibition, % at 10 µM. actives 1.4% (n = 360,000). AID 602449;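 active = inhibition of 50% or more, scaled per plate between neutral and stimulator controls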
Mdm2 MdmX conf – confirmation of human Mdm2/MdmX interaction inhibitors; shares compounds with Mdm2 MdmX PPI; Mdm2-MdmX binding, luminescent assay; inhibition, % at 8 µM; actives 55% (n = 10,000); AID 489028; in the data active = inhibition above about 40%
FLuc counter – inhibits full-length luciferase, flagging false Mdm2/MdmX hits. shares compounds with Mdm2 MdmX PPI. actives 77% (n = 6,200). inhibition, % at 8 µM. AID 504607. SaOS-2 full-length luciferase counterscreen, luminescence;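 active = mean inhibition at 8 µM reaching about 37%, which flags the compound as non-specific, limit read from the data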;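 note: p53-null SaOS-2 cells with luciferase driven by a doxycycline-inducible promoter; compound on cells about two nights before reading with doxycycline added after day one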
Large screens that a line does not name were inactive (follow-up assays come after a bar, where shown).

N#Cc1c(NCCCO)nc(NCc2ccccc2)c2c1CCN(Cc1ccccc1)C2	none
Fc1ccccc1N1CCN(c2ncnc3[nH]ncc23)CC1	Mdm2 MdmX PPI 62.9 | Mdm2 MdmX conf inactive
COc1ccc(C(=O)/C=C/c2ccc(O)cc2)c(O)c1C/C=C(\C)CCC=C(C)C	Mdm2 MdmX PPI 68 | Mdm2 MdmX conf inactive
Cc1ccc(-n2c(C)nn(Cc3ccc([N+](=O)[O-])cc3)c2=O)cc1	none
C#CCn1c(=NC(=O)c2cccs2)sc2cccc(OCC)c21	Mdm2 MdmX PPI 64.4 | Mdm2 MdmX conf inactive
Cc1c(C#N)c(N=CN(C)C)c(C(=O)c2ccccc2)n1-c1ccc(Br)cc1	none
N#Cc1ccc(/C=N/N=C(N)N)cc1	none
O=C(Nc1ccc(-c2ccccc2)cc1)c1ccc2c(c1)S(=O)(=O)c1ccccc1C2=O	none
CCOc1cccc(C(=O)NC(=S)Nc2ccc(N3CCN(CC)CC3)cc2)c1	none
O=C1/C(=C/c2cccc(Br)c2)SC(=S)N1CCC(=O)N(CCO)c1ccccc1	Mdm2 MdmX PPI 51.9 | Mdm2 MdmX conf inactive
COc1ccc(-c2csc3ncnc(NCCCO)c23)cc1	none
C[n+]1ccc(/C=C/c2ccccc2O)c2ccccc21	none
CC(=O)N(C)C1=C(N2CCOCC2)C(=O)c2ccccc2C1=O	Mdm2 MdmX PPI 82 | Mdm2 MdmX conf 86 | FLuc counter 48
COc1ccc(C2=Nn3c([n+](C)c4ccccc43)SC2)cc1	Mdm2 MdmX PPI 60.4 | Mdm2 MdmX conf inactive
COc1cc(NS(=O)(=O)c2ccc(NC(C)=O)cc2)nc(OC)n1	none
CC(=O)C1=CCC(c2ccc(Cl)cc2)N(S(=O)(=O)c2ccc(C)cc2)C1 (centres undefined)	none (no result: tim10-1 inh, TIM10 inh, tim23-1 inh, Mdm2 MdmX PPI)
CC1CCc2nc(NC(=O)c3ccc(S(=O)(=O)N4CCCc5ccccc54)cc3)sc2C1 (centres undefined)	Mdm2 MdmX PPI 58.1 | Mdm2 MdmX conf inactive
Cn1c(=O)[nH]c(=O)c2c1nc(N/N=C/c1ccncc1)n2Cc1ccc(Cl)cc1	Mdm2 MdmX PPI 67 | Mdm2 MdmX conf inactive
Cc1cc(C(=O)CSc2ccc(F)cc2)cc(C)c1OC(=S)N(C)C	Mdm2 MdmX PPI 58 | Mdm2 MdmX conf 84 | FLuc counter 107
Oc1cccc(NC(=S)N=Nc2c(O)[nH]c3ccc(Br)cc23)c1	Mdm2 MdmX PPI 56.3 | Mdm2 MdmX conf 46.4 | FLuc counter 57.2
O=C(Cc1ccccc1)Nc1ncnc2c1C(c1ccccc1)c1c(ccc3ccccc13)O2 (centres undefined)	Mdm2 MdmX PPI 90.0 | Mdm2 MdmX conf inactive
Cc1ccc(-n2c3nc(=O)[nH]c(=O)c-3cc3cc([N+](=O)[O-])ccc32)cc1	Mdm2 MdmX PPI 58.4 | Mdm2 MdmX conf 45.8 | FLuc counter 37.9
Cn1c(=O)[nH]c(=O)c2c1nc(Br)n2CCCSc1nc2ccccc2o1	Mdm2 MdmX PPI 65.1 | Mdm2 MdmX conf 56.2 | FLuc counter 97.6
Cc1ccc(NC(=O)C2c3ccccc3-c3ccccc32)cc1	none (no result: tim10-1 inh, TIM10 inh, tim23-1 inh, Mdm2 MdmX PPI)
Nc1ncnc(NCc2ccc(F)cc2)c1[N+](=O)[O-]	Mdm2 MdmX PPI 69 | Mdm2 MdmX conf 62 | FLuc counter inactive
COc1cc(-c2noc(C)c2C#Cc2ccsc2)cc(OC)c1OC	Mdm2 MdmX PPI 65 | Mdm2 MdmX conf 68 | FLuc counter 78
Cc1cc(NC(=O)CCN2C(=O)/C(=C/c3ccccc3F)SC2=S)no1	none (no result: MPTP inh)
COc1cccc(/C=C2/SC(=S)N(CCC(=O)N3CCOCC3)C2=O)c1	Mdm2 MdmX PPI 53.5 | Mdm2 MdmX conf inactive
COc1ccc(CN2CCC(n3nccc3NC(=O)C3CC3)CC2)cc1O	none
Cn1c(=O)[nH]c(Nc2ccc(F)cc2)c([N+](=O)[O-])c1=O	none
C[C@@H]1CN([C@H](C)CO)C(=O)c2cc(Br)cnc2O[C@H]1CN(C)C(=O)Nc1ccccc1F	none (no result: tim10-1 inh, TIM10 inh, tim23-1 inh, Mdm2 MdmX PPI)
CCN(CC)CCn1c(SCC(=O)Nc2cccc(OC)c2)nc2c(sc3ccccc32)c1=O	Mdm2 MdmX PPI 51 | Mdm2 MdmX conf inactive
CCc1nc2c(OCc3c(C)noc3C)cccn2c1N(C=O)Cc1ccccc1	none (no result: tim10-1 inh, TIM10 inh, tim23-1 inh, Mdm2 MdmX PPI)
Cc1ccccc1C(=O)Nc1cccc(NC(=O)Cn2cnc3c(=O)n(C)c(=O)n(C)c32)c1	Mdm2 MdmX PPI 51 | Mdm2 MdmX conf inactive
CCc1ccc(/C=C2\SC(=S)N(CCCC(=O)Nc3ccc(C(=O)O)cc3)C2=O)cc1	none
COc1ccc(-n2ncc3c(N4CCCCC4)ncnc32)cc1	Mdm2 MdmX PPI 87 | Mdm2 MdmX conf 86 | FLuc counter 73
CCOC(=O)N1CCN(C(=O)C[C@@H]2C[C@@]3(C(=O)OC)CC(C)(C)CC=C3N(CCc3ccc(OC)c(OC)c3)C2=O)CC1	none (no result: tim10-1 inh, TIM10 inh, tim23-1 inh, Mdm2 MdmX PPI)
CC(=O)C[C@@H]1SC[C@H](c2ccccc2)N1S(=O)(=O)c1ccc(C)cc1	none (no result: tim10-1 inh, TIM10 inh, tim23-1 inh, Mdm2 MdmX PPI)
O=C(NCc1ccccc1)C1=C[C@@H](c2csc3ccccc23)C[C@@H](OCCCCO)O1	Mdm2 MdmX PPI 74 (no result: MPTP inh) | Mdm2 MdmX conf 75 | FLuc counter 39
N#Cc1ccc(-n2c(-c3ccccc3)nnc2-c2ccccc2)cc1C#N	none
CCCC(C)(C)C(=O)N1CCC1(C)C(=O)NS(=O)(=O)c1ccc(Cl)cc1 (centres undefined)	none (no result: tim10-1 inh, TIM10 inh, tim23-1 inh, Mdm2 MdmX PPI)
COc1ccc2c(c1)/C(=C/c1cc(OC)c(OC)c(OC)c1)C(=O)N2	none (no result: tim10-1 inh, TIM10 inh, tim23-1 inh, Mdm2 MdmX PPI)
CCCCNC(=O)C1C(c2ccc(OC)cc2)=Nc2ccccc2N1C(=O)c1cccnc1 (centres undefined)	none (no result: tim10-1 inh, TIM10 inh, tim23-1 inh, Mdm2 MdmX PPI)
CC(=O)c1cccc(Nc2ncnc3ccc(Br)cc23)c1	Mdm2 MdmX PPI 67.3 | Mdm2 MdmX conf 46.8 | FLuc counter 38.4
CC(C)(C)c1cc(NS(=O)(=O)c2ccc3c(c2)OCCO3)on1	none
CCN(CC(=O)Nc1ccc(NC(C)=O)cc1)C(=O)c1cc([N+](=O)[O-])ccc1Sc1ccc(Cl)cc1	none (no result: tim10-1 inh, TIM10 inh, tim23-1 inh, Mdm2 MdmX PPI)
COc1cccc(NC(=O)COC(=O)c2c3c(nc4ccccc24)CCC(C)C3)c1 (centres undefined)	Mdm2 MdmX PPI 79 | Mdm2 MdmX conf 64 | FLuc counter 64
Clc1ccc(C2=Nn3c(nnc3-c3n[nH]c4c3CCC4)SC2)cc1	Mdm2 MdmX PPI 85.3 | Mdm2 MdmX conf 68.5 | FLuc counter 44.5
CC1(C)OC2OC(C3COC(=O)O3)C(OC(=O)c3ccccc3)C2O1 (centres undefined)	none (no result: tim10-1 inh, TIM10 inh, tim23-1 inh, Mdm2 MdmX PPI)
Cc1cc(-c2[nH]nc3c2C(c2cccc(O)c2)C(C#N)=C(N)O3)c(C)s1 (centres undefined)	none
CC1CCC(C(C)C)C(OCC(O)CN2CCOCC2)C1 (centres undefined)	none
CN(C)CCCNc1cc(C(C)(C)C)nc2c(-c3ccccc3)cnn12	Mdm2 MdmX PPI 100 | Mdm2 MdmX conf 52 | FLuc counter 72
